# Reference: article PMC11006913
# Positions count from the first letter of the chain named.
# Assays:
# Test in all cases: PBM; 200 nM protein, PBS
# Conditions in all cases: dsDNA, one strand shown
# NKX2-5 [1] = target: NKX2-5 (Homo sapiens, UniProt P52952 125-210, R139K)
# NKX2-4 [2] = target: T1, NKX2-4 (Homo sapiens, UniProt Q9H2Z4 175-261, P217L)
# T1 sequence: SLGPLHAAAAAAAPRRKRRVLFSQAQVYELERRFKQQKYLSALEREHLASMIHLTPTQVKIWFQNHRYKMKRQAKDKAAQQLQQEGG
# NKX2-4 [3] = target: T2, NKX2-4 (Homo sapiens, UniProt Q9H2Z4 175-261, T231S)
# T2 sequence: T1 sequence with L43P, T57S
# NKX2-4 [4] = target: T3, NKX2-4 (Homo sapiens, UniProt Q9H2Z4 175-261)
# T3 sequence: T1 sequence with L43P
# NKX2-6 [5] = target: T4, NKX2-6 (Homo sapiens, UniProt A6NCS4 118-204)
# T4 sequence: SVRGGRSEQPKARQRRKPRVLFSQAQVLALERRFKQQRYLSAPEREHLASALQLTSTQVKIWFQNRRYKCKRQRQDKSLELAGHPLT
# NKX2-4 [6] = target: T5, NKX2-4 (Homo sapiens, UniProt Q9H2Z4 175-261, R246Q)
# T5 sequence: T1 sequence with L43P, R72Q
# NKX2-6 [7] = target: T6, NKX2-6 (Homo sapiens, UniProt A6NCS4 118-204, F151L)
# T6 sequence: T4 sequence with F34L
# NKX2-5 [8] = target: NKX2-5 (Homo sapiens, UniProt P52952 125-210)
# NKX2-5 (Homo sapiens, UniProt P52952 125-210), sequence (P52952 125-210): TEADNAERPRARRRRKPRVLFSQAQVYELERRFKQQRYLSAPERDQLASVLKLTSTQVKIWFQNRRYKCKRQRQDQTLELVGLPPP
# VENTX [9] = target: T7, VENTX (Homo sapiens, UniProt O95231 78-163, R121Q)
# T7 sequence: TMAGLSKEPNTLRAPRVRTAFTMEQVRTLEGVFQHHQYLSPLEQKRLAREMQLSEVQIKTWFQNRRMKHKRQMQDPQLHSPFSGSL
# VENTX [10] = target: T8, VENTX (Homo sapiens, UniProt O95231 78-163)
# T8 sequence: T7 sequence with Q44R
# VENTX [11] = target: T9, VENTX (Homo sapiens, UniProt O95231 78-163, Y115F)
# T9 sequence: T7 sequence with Y38F, Q44R
# ALX1 [12] = target: ALX1 (Homo sapiens, UniProt Q15699 118-204, L144V)
# ALX1 (Homo sapiens, UniProt Q15699 118-204, L144V), sequence (Q15699 118-204 L144V): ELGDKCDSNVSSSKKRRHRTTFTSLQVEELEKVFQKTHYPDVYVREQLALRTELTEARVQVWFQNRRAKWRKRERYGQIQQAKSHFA
# ALX1 [13] = target: ALX1 (Homo sapiens, UniProt Q15699 118-204, L144R)
# ALX1 (Homo sapiens, UniProt Q15699 118-204, L144R), sequence (Q15699 118-204 L144R): as the sequence (Q15699 118-204 L144V) above, with V27R counted along it
# ALX1 [14] = target: ALX1 (Homo sapiens, UniProt Q15699 118-204)
# ALX1 (Homo sapiens, UniProt Q15699 118-204), sequence (Q15699 118-204): as the sequence (Q15699 118-204 L144V) above, with V27L counted along it
# NKX2-6 [15] = target: T10, NKX2-6 (Homo sapiens, UniProt A6NCS4 118-204, R150C)
# T10 sequence: T4 sequence with R33C
# NKX3-2 [16] = target: NKX3-2 (Homo sapiens, UniProt P78367 192-278, P234S)
# NKX3-2 (Homo sapiens, UniProt P78367 192-278, P234S), sequence (P78367 192-278 P234S): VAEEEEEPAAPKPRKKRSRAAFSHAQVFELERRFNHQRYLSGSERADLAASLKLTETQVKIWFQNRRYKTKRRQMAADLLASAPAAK
# NKX3-2 [17] = target: NKX3-2 (Homo sapiens, UniProt P78367 192-278)
# NKX3-2 (Homo sapiens, UniProt P78367 192-278), sequence (P78367 192-278): as the sequence (P78367 192-278 P234S) above, with S43P counted along it
# NKX2-5 (Homo sapiens, UniProt P52952 125-210, R139K), sequence (P52952 125-210 R139K): as the sequence (P52952 125-210) above, with R15K counted along it
sequence,measurement,setting,value
CACTTCAG,binding signal,NKX2-5 [1],"12.4 upbm affinity estimate (log intensity, higher = more binding, comparable within an allelic series)"
same,binding signal,NKX2-4 [2],"12.6 upbm affinity estimate (log intensity, higher = more binding, comparable within an allelic series)"
same,binding signal,NKX2-4 [3],"12.9 upbm affinity estimate (log intensity, higher = more binding, comparable within an allelic series)"
same,binding signal,NKX2-4 [4],"12.4 upbm affinity estimate (log intensity, higher = more binding, comparable within an allelic series)"
same,binding signal,NKX2-6 [5],"13.4 upbm affinity estimate (log intensity, higher = more binding, comparable within an allelic series)"
same,binding signal,NKX2-4 [6],"13.1 upbm affinity estimate (log intensity, higher = more binding, comparable within an allelic series)"
same,binding signal,NKX2-6 [7],"10.8 upbm affinity estimate (log intensity, higher = more binding, comparable within an allelic series)"
same,binding signal,NKX2-5 [8],"12.3 upbm affinity estimate (log intensity, higher = more binding, comparable within an allelic series)"
ATAATGGG,binding signal,NKX2-5 [1],"10.9 upbm affinity estimate (log intensity, higher = more binding, comparable within an allelic series)"
same,binding signal,VENTX [9],"11.4 upbm affinity estimate (log intensity, higher = more binding, comparable within an allelic series)"
same,binding signal,VENTX [10],"12.4 upbm affinity estimate (log intensity, higher = more binding, comparable within an allelic series)"
same,binding signal,VENTX [11],"11.4 upbm affinity estimate (log intensity, higher = more binding, comparable within an allelic series)"
same,binding signal,NKX2-5 [8],"11 upbm affinity estimate (log intensity, higher = more binding, comparable within an allelic series)"
GCGACGCC,binding signal,NKX2-5 [1],"8.87 upbm affinity estimate (log intensity, higher = more binding, comparable within an allelic series)"
same,binding signal,VENTX [9],"8.02 upbm affinity estimate (log intensity, higher = more binding, comparable within an allelic series)"
same,binding signal,VENTX [10],"8.21 upbm affinity estimate (log intensity, higher = more binding, comparable within an allelic series)"
same,binding signal,VENTX [11],"8.16 upbm affinity estimate (log intensity, higher = more binding, comparable within an allelic series)"
same,binding signal,NKX2-5 [8],"8.83 upbm affinity estimate (log intensity, higher = more binding, comparable within an allelic series)"
ATCGGTGG,binding signal,NKX2-5 [1],"8.85 upbm affinity estimate (log intensity, higher = more binding, comparable within an allelic series)"
same,binding signal,NKX2-4 [2],"9.32 upbm affinity estimate (log intensity, higher = more binding, comparable within an allelic series)"
same,binding signal,NKX2-4 [3],"9.63 upbm affinity estimate (log intensity, higher = more binding, comparable within an allelic series)"
same,binding signal,NKX2-4 [4],"9.38 upbm affinity estimate (log intensity, higher = more binding, comparable within an allelic series)"
same,binding signal,NKX2-4 [6],"9.32 upbm affinity estimate (log intensity, higher = more binding, comparable within an allelic series)"
same,binding signal,NKX2-5 [8],"8.79 upbm affinity estimate (log intensity, higher = more binding, comparable within an allelic series)"
CGGTCGGC,binding signal,NKX2-5 [1],"8.67 upbm affinity estimate (log intensity, higher = more binding, comparable within an allelic series)"
same,binding signal,VENTX [9],"8.16 upbm affinity estimate (log intensity, higher = more binding, comparable within an allelic series)"
same,binding signal,VENTX [10],"8.35 upbm affinity estimate (log intensity, higher = more binding, comparable within an allelic series)"
same,binding signal,VENTX [11],"8.29 upbm affinity estimate (log intensity, higher = more binding, comparable within an allelic series)"
same,binding signal,ALX1 [12],"6.28 upbm affinity estimate (log intensity, higher = more binding, comparable within an allelic series)"
same,binding signal,ALX1 [13],"6.31 upbm affinity estimate (log intensity, higher = more binding, comparable within an allelic series)"
same,binding signal,ALX1 [14],"6.46 upbm affinity estimate (log intensity, higher = more binding, comparable within an allelic series)"
same,binding signal,NKX2-5 [8],"8.65 upbm affinity estimate (log intensity, higher = more binding, comparable within an allelic series)"
CACTTGAA,binding signal,NKX2-5 [1],"13.2 upbm affinity estimate (log intensity, higher = more binding, comparable within an allelic series)"
same,binding signal,NKX2-4 [2],"12.8 upbm affinity estimate (log intensity, higher = more binding, comparable within an allelic series)"
same,binding signal,NKX2-4 [3],"13.3 upbm affinity estimate (log intensity, higher = more binding, comparable within an allelic series)"
same,binding signal,NKX2-4 [4],"12.7 upbm affinity estimate (log intensity, higher = more binding, comparable within an allelic series)"
same,binding signal,NKX2-6 [15],"12.2 upbm affinity estimate (log intensity, higher = more binding, comparable within an allelic series)"
same,binding signal,NKX2-6 [5],"13.9 upbm affinity estimate (log intensity, higher = more binding, comparable within an allelic series)"
same,binding signal,NKX2-4 [6],"13.5 upbm affinity estimate (log intensity, higher = more binding, comparable within an allelic series)"
same,binding signal,NKX2-6 [7],"11.4 upbm affinity estimate (log intensity, higher = more binding, comparable within an allelic series)"
same,binding signal,NKX2-5 [8],"13.2 upbm affinity estimate (log intensity, higher = more binding, comparable within an allelic series)"
CAAGTACC,binding signal,NKX2-5 [1],"12.5 upbm affinity estimate (log intensity, higher = more binding, comparable within an allelic series)"
same,binding signal,NKX2-4 [2],"12.4 upbm affinity estimate (log intensity, higher = more binding, comparable within an allelic series)"
same,binding signal,NKX2-4 [3],"12.8 upbm affinity estimate (log intensity, higher = more binding, comparable within an allelic series)"
same,binding signal,NKX2-4 [4],"12.4 upbm affinity estimate (log intensity, higher = more binding, comparable within an allelic series)"
same,binding signal,NKX2-6 [15],"11.6 upbm affinity estimate (log intensity, higher = more binding, comparable within an allelic series)"
same,binding signal,NKX2-4 [6],"12.9 upbm affinity estimate (log intensity, higher = more binding, comparable within an allelic series)"
same,binding signal,NKX3-2 [16],"12.5 upbm affinity estimate (log intensity, higher = more binding, comparable within an allelic series)"
same,binding signal,NKX2-5 [8],"12.3 upbm affinity estimate (log intensity, higher = more binding, comparable within an allelic series)"
same,binding signal,NKX3-2 [17],"12.6 upbm affinity estimate (log intensity, higher = more binding, comparable within an allelic series)"
CGGTGCAG,binding signal,NKX2-5 [1],"8.83 upbm affinity estimate (log intensity, higher = more binding, comparable within an allelic series)"
same,binding signal,NKX2-4 [2],"9.49 upbm affinity estimate (log intensity, higher = more binding, comparable within an allelic series)"
same,binding signal,NKX2-4 [3],"9.46 upbm affinity estimate (log intensity, higher = more binding, comparable within an allelic series)"
same,binding signal,NKX2-4 [4],"9.46 upbm affinity estimate (log intensity, higher = more binding, comparable within an allelic series)"
same,binding signal,NKX2-4 [6],"9.48 upbm affinity estimate (log intensity, higher = more binding, comparable within an allelic series)"
same,binding signal,NKX2-5 [8],"8.91 upbm affinity estimate (log intensity, higher = more binding, comparable within an allelic series)"
CCTGGGCC,binding signal,NKX2-5 [1],"8.72 upbm affinity estimate (log intensity, higher = more binding, comparable within an allelic series)"
same,binding signal,VENTX [9],"7.97 upbm affinity estimate (log intensity, higher = more binding, comparable within an allelic series)"
same,binding signal,VENTX [10],"8.01 upbm affinity estimate (log intensity, higher = more binding, comparable within an allelic series)"
same,binding signal,VENTX [11],"7.99 upbm affinity estimate (log intensity, higher = more binding, comparable within an allelic series)"
same,binding signal,NKX2-5 [8],"8.87 upbm affinity estimate (log intensity, higher = more binding, comparable within an allelic series)"
AGCCGACA,binding signal,NKX2-5 [1],"8.87 upbm affinity estimate (log intensity, higher = more binding, comparable within an allelic series)"
same,binding signal,NKX2-5 [8],"9.05 upbm affinity estimate (log intensity, higher = more binding, comparable within an allelic series)"
